Measured values reported in PubChem BioAssay (NCI).
Compounds without any hit were thinned out: in the full panel of roughly 83,000, 20% have a hit.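 Values shown are percent growth following 48 h exposure of cells in 96-well plates to a single concentration of compound; below 10 was considered active.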 Values without a mark were called inactive. Calls of active or inactive are those of the source.

How the values were obtained:
Assay in all cases: NCI-60 one-dose screen, 48 h (100 = growth as untreated, 0 = no growth, -100 = all killed)
Conditions in all cases: 10 µM
NCI-H23 lung = test system: NCI-H23 lung
NCI-H226 lung = test system: NCI-H226 lung
NCI-H322M lung = test system: NCI-H322M lung
HOP-62 NSCLC = test system: HOP-62 NSCLC
NCI-H460 lung = test system: NCI-H460 lung
HOP-92 NSCLC = test system: HOP-92 NSCLC
NCI-H522 lung = test system: NCI-H522 lung
A549/ATCC NSCLC = test system: A549/ATCC NSCLC
786-0 renal = test system: 786-0 renal
COLO 205 colon = test system: COLO 205 colon
DU-145 prostate = test system: DU-145 prostate
K-562 leukemia = test system: K-562 leukemia
MALME-3M melanoma = test system: MALME-3M melanoma
MDA-MB-231 breast = test system: MDA-MB-231 breast
RXF 393 renal = test system: RXF 393 renal
SF-268 CNS = test system: SF-268 CNS
SF-295 CNS = test system: SF-295 CNS
SF-539 CNS = test system: SF-539 CNS
UACC-257 melanoma = test system: UACC-257 melanoma
M14 melanoma = test system: M14 melanoma

Compound | growth (NCI-H23 lung) | growth (NCI-H226 lung) | growth (NCI-H322M lung) | growth (HOP-62 NSCLC) | growth (NCI-H460 lung) | growth (HOP-92 NSCLC) | growth (NCI-H522 lung) | growth (A549/ATCC NSCLC) | growth (786-0 renal) | growth (COLO 205 colon) | growth (DU-145 prostate) | growth (K-562 leukemia) | growth (MALME-3M melanoma) | growth (MDA-MB-231 breast) | growth (RXF 393 renal) | growth (SF-268 CNS) | growth (SF-295 CNS) | growth (SF-539 CNS) | growth (UACC-257 melanoma) | growth (M14 melanoma)
COC[C@@H](CC(C)C)N=C1NC(=O)/C(=C/c2ccc3ncoc3c2)N1 | -14.2% (active) | 0.124% (active) | 20.4% | 14.4% | 6.38% (active) | 15.8% | -16.2% (active) | 13.7% | 22.2% | -16.1% (active) | 22.6% | 14.4% | 32.5% | 12.3% | -8.35% (active) | 22% | 34.4% | -5.08% (active) | 11.5% | 41%
C=C1CCC2C3(C)COC(c4c(F)cccc4F)OC3CCC2(C)C1C/C=C1/C(=O)OCC1O (stereo not given) | -46.8% (active) | -11.2% (active) | 37.5% | -13.7% (active) | -22.3% (active) | 4.64% (active) | -67.7% (active) | 10.1% | -77.6% (active) | -35.8% (active) | -60.3% (active) | 13.4% | -62.7% (active) | -33.4% (active) | -72.8% (active) | 65.2% | -21% (active) | -92.2% (active) | -46.8% (active) | -23.7% (active)
O=C1Nc2cc(-c3ccc(NC(=O)c4cccs4)cc3)ccc2/C1=C/c1ccc[nH]1 | 66.4% | 40.4% | 99.3% | 98.3% | 83% | 104% | 79.4% | 81.7% | 98.5% | 99.7% | 32.7% | 80.8% | 78.2% | 61% | 73.9% | 73.5% | 55.1% | 83.9% | 75.2% | 88.9%
NS(=O)(=O)c1ccc(N=Nc2c(O)n(CC(=O)Nc3ccccc3Br)c3ccccc23)cc1 | 40% | 14.4% | 50.3% | 37.6% | 26.4% | 38.7% | 32.6% | 19.8% | 20.1% | 5.92% (active) | 34.7% | 27.2% | 26.5% | 11.2% | 27.6% | 86.6% | 25.8% | 5.32% (active) | 50% | 27.9%
Nc1n[nH]c2cccc(C#Cc3cccc(NC(=O)Nc4cc(C(F)(F)F)cc(C(F)(F)F)c4)c3)c12 | -88.4% (active) | -52.6% (active) | -22.4% (active) | -55.3% (active) | -56.8% (active) | -71.5% (active) | -58.4% (active) | -35.3% (active) | -20.3% (active) | -77.5% (active) | 7.02% (active) | -57.4% (active) | -67.6% (active) | -93.4% (active) | -70.9% (active) | -2.88% (active) | -75.3% (active) | -73% (active) | -57.3% (active) | -9.94% (active)
Cc1ccc(F)cc1N/C=c1\s/c(=C(\C#N)C(=O)Nc2ccccc2)n(-c2ccccc2)c1=O | 58% | 20.3% | 81.8% | 51.8% | 71.7% | 27.6% | 74.7% | 37.7% | 34.6% | 99% | 54.5% | 83.4% | 53% | 2.68% (active) | 6.54% (active) | 69.5% | 47.8% | 27% | 99% | 82.4%
COc1cccc(-c2ccc(/C=N/NC(=O)c3[nH]c4ccc(Br)cc4c3-c3ccccc3)o2)c1 | 22.4% | 31.4% | 45.7% | 12.8% | 4.13% (active) | 54.4% | -42.8% (active) | 19.6% | 9.39% (active) | -40.6% (active) | 25.9% | 3.8% (active) | 47.5% | 23.6% | 26.1% | 33.5% | -14.6% (active) | -67.7% (active) | 36.9% | 16.7%
COc1ccccc1[C@H]1C(C(=O)c2ccc(O)cc2)C2(N[C@@H]1c1ccccc1)C(=O)Nc1ccc(Br)cc12 (stereo not given in full) | 33.8% | 48.1% | 55.3% | 51.3% | 20.2% | 51.8% | -7.87% (active) | 32.6% | 26.9% | -5.4% (active) | 56% | 23.1% | 66.3% | 32.9% | 13.5% | 53.1% | 27.9% | 51.8% | 56.1% | 51.6%
Cc1cc2nc3c4ccccc4n(CCO)c3nc2cc1C | 60.1% | 69.7% | 92.4% | 68.8% | 98.3% | 34.9% | 78.8% | 97.6% | 12.1% | 106% | 58% | 74.4% | 37.8% | 18.5% | 38.6% | 78.1% | 66% | 37.1% | 91.7% | 84.6%
Cc1cc(C)cc(Oc2cccc(-c3c(C)nnn3C3CCN(CCN(C)C)CC3)n2)c1 | 34.5% | 5.11% (active) | 40% | 42.5% | 51.1% | -9.61% (active) | -15.7% (active) | 30.3% | 22.3% | -74% (active) | 55.8% | 13.6% | -40.5% (active) | 36.9% | -6.82% (active) | 52.2% | 32.9% | 34.2% | -31.7% (active) | 7.14% (active)
CC(=O)NNc1ccc2nnc(-c3ccc(Br)cc3)n2n1 | 91.5% | 87.8% | 107% | 82.5% | 106% | 103% | 85.3% | 95.9% | 86.3% | 109% | 103% | 95.5% | 107% | 94% | 68.5% | 102% | 96.1% | 90.2% | 105% | 98.2%
C=C1CCC2C3(C)COC(c4cccc(F)c4)OC3CCC2(C)C1CC(O)C1=CCOC1=O (stereo not given) | 82.9% | 73.1% | 90.4% | 88.7% | 82.2% | 76.4% | 23.9% | 80.3% | 41.1% | 60.7% | 72.8% | 24.1% | 90.8% | 67.5% | 57.2% | 106% | 74.5% | 84.8% | 72.7% | 61.1%
O=C1NC(=NC23CC4CC(CC(C4)C2)C3)N/C1=C\c1ccc2ncoc2c1 | -49.7% (active) | 21.4% | 3.73% (active) | 13.2% | 13.7% | 15.3% | -17.3% (active) | 10% | 14.4% | -34.4% (active) | 7.99% (active) | 12.1% | -24.3% (active) | -1.98% (active) | -52.5% (active) | 9.72% (active) | 11.2% | -49.2% (active) | 4.63% (active) | 29.4%
C=C1CCC2C3(C)COC(c4cc(F)cc(F)c4)OC3CCC2(C)C1C/C=C1/C(=O)OCC1O (stereo not given) | -39.2% (active) | -20.9% (active) | 24.5% | -64.1% (active) | 13.1% | -52.4% (active) | -79.8% (active) | 4.7% (active) | -90.5% (active) | -68% (active) | -52.9% (active) | 12.7% | -78.8% (active) | -63.7% (active) | -73.7% (active) | 36.7% | -82.7% (active) | -90.9% (active) | -85.4% (active) | -64.6% (active)
COc1ccc(OC)c(/C=N/NC(=O)c2ccc3nc(-c4ccc(Cl)cc4)[nH]c3c2)c1 | 66.1% | 64.3% | 71.1% | 81.6% | 82.5% | 63.4% | 59.1% | 91.2% | 73.4% | 81.7% | 48% | 47.1% | 81.6% | 10.3% | 3.46% (active) | 57% | 48.1% | 54.7% | 114% | 69.1%
COc1ccc2[nH]c(=O)c(CSc3cccc(N)c3)cc2c1 | 79.2% | 74.5% | 74.6% | 61.5% | 20.7% | 76.5% | 62.6% | 46.4% | 55% | 2.77% (active) | 59.4% | 15.6% | 97.1% | 72.7% | 84.8% | 58% | 31.2% | 71.3% | 62.3% | 24%
